Experimental data: PubChem BioAssay (NCATS)
Records with an inconclusive call do not appear. Active and inactive are the calls of the source. Calls come from the whole dose curve; as a rule, active = well fitted activation curve with a large enough effect in the repeat runs; inconclusive = weak or mixed curves; inactive = flat fitted curve, though single readings scatter.

experiment: qHTS assay for small molecule agonists of the antioxidant response element (ARE) signaling pathway measured by Nrf2-dependant transcriptional activity (AID 720636); settings: ARE-luc HepG2, Nrf2 luciferase reporter, 16 h; series mostly up to 92.4 µM; activation: at the top concentration; note: % of control where 0% means no effect
From the text: National Center for Advancing Translational Sciences [NCATS] NIH Chemical Genomics Center [NCGC] U.S. Environmental Protection Agency [EPA] National Institutes of Environmental Health Sciences [NIEHS] National Toxicology Program [NTP] Assay Overview: The antioxidant response element (ARE) signaling pathway plays an important role in the cellular anti-oxidant defense. Exposure to stressors which are exogenous like ionizing radiations, chemicals, U-V light, and endogenous like cell signaling, metabolic processes or inflammation, reactive oxygen species (ROS), can induce oxidative stress in the cells. Oxidative stress has been implicated in the pathogenesis of a variety of diseases ranging from cancer to neurodegeneration. ARE-luc HepG2 cell line (Simmons et al., Current Chemical Genomics, 5:1-12, 2011) has been used for identifying the chemicals that induce oxidative stress. The cell line has an Nrf2-responsive luciferase reporter gene that has been engineered to measure Nrf2-dependant transcriptional activity.
Assay Protocol Summary: For measuring ARE induction; 2,000 ARE-luc HepG2 cells in 5 uL of assay medium containing 1% dialyzed FBS per well were dispensed into white wall/solid bottom 1536-well plates using a Flying Reagent Dispenser (FRD) (Aurora Discovery). The assay plates were incubated for 6 hr at 37 C to allow cell attachment to the well bottom, followed by the transfer of 23 nL compound or DMSO vehicle by a pin tool (Kalypsys). The plates were incubated for 16 hr at 37 C and 5% CO2, followed by the addition of 5 uL of ONE-GloTM luciferase reagent (Promega) into each well using FRD. After 30 min room temperature incubation, plates were read on a ViewLux plate reader (PerkinElmer).

SMILES | activation | Potency
CCC/C=N/O | -0.777% (inactive) | –
CCOC(=O)C1OC1(C)c1ccccc1 (stereo not given) | -0.0195% (inactive) | –
CN(C)C(=O)Nc1ccc(Cl)cc1 | – | inactive
C/C=C/C=O | -1.27% (inactive) | –
Cc1ccc(OP(=O)(Oc2ccc(C)cc2)Oc2ccc(C)cc2)cc1 | – | inactive
O=Cc1ccc2c(c1)OCO2 | 1.09% (inactive) | –
NC1CCC(CC2CCC(N)CC2)CC1 (stereo not given) | – | inactive
O=C(Cl)c1ccccc1F | -0.0258% (inactive) | –
ClCc1ccccn1 | – | inactive
CC(C)(C)C(O)(CCc1ccc(Cl)cc1)Cn1cncn1 (stereo not given) | – | inactive
Cl/C=C\Cl | -0.888% (inactive) | –
c1ccc(NNc2ccccc2)cc1 | 1.26% (inactive) | –
Clc1ccc(C(c2ccccc2Cl)C(Cl)(Cl)Cl)cc1 (stereo not given) | – | inactive
O=[N+]([O-])c1cc(Cl)c(Cl)cc1Cl | 1.53% (inactive) | –
O=[N+]([O-])c1cccc(CCl)c1 | -0.26% (inactive) | –
C=CC=O | 0.555% (inactive) | –
[O-][Cl+]O | -0.563% (inactive) | –
Nc1ccc(Cc2ccc(N)c(Cl)c2)cc1Cl | 0.376% (inactive) | –
O=[N+]([O-])c1c(Cl)c(Cl)c(Cl)c(Cl)c1Cl | 1.23% (inactive) | –
CCOC(=O)CC(SP(=O)(OC)OC)C(=O)OCC (stereo not given) | – | inactive

SMILES | activation | Potency
C=CCOCC1CO1 (stereo not given) | -1.23% (inactive) | –
C=C(Cl)CCl | -0.803% (inactive) | –
CCCCC(CC)COC(=O)c1ccc(C(=O)OCC(CC)CCCC)c(C(=O)OCC(CC)CCCC)c1 (stereo not given) | -1.12% (inactive) | –
CC(C)CON=O | -1.17% (inactive) | –
COP(=S)(OC)SCn1nnc2ccccc2c1=O | – | inactive
Cc1ccc2c(C)cccc2c1 | -1.83% (inactive) | –
Oc1cccc(Cl)c1Cl | -1.02% (inactive) | –
CC(C)(C)OOC(=O)c1ccccc1 | – | inactive
OCCOCCO | -0.762% (inactive) | –
CC(C)OC(=O)Cc1ccccc1 | -0.398% (inactive) | –
O=[N+]([O-])/C=C/c1ccccc1 | 1.65% (inactive) | –
COC(C)(C)C | -0.93% (inactive) | –
CC(C)(C)c1ccccc1O | – | inactive
Nc1cccc(Cl)c1 | -1.53% (inactive) | –
O=c1ccc(=O)[nH][nH]1 | – | inactive
CCOP(=S)(OCC)Oc1nc(Cl)c(Cl)cc1Cl | – | inactive
N#CCBr | -0.292% (inactive) | –
Cc1ccc(N)cc1C | -0.194% (inactive) | –
CC[N+](=O)[O-] | 0.209% (inactive) | –
CC(=O)[O-].CC(=O)[O-].CC(=O)[O-].[Cr+3] | -2% (inactive) | –
